Test results as given in PubChem BioAssay (Tox21).
Values without a mark were called inactive. Records with an inconclusive call do not appear. A call without a number means that no potency is given here. Activity calls are given as the source filed them. The call rests on the fitted dose curve; in most records, active means well fitted curve in the direction sought with a large enough effect in the repeat runs; inconclusive means weak or mixed curves; inactive means no such curve, though single readings can be large; an effect the other way counts as inactive or inconclusive.

Key:
[1] = qHTS RealTime-Glo MT Cell Viability Assay in HepG2 cells - 40 hour (AID 1224870); further: nearly all actives have a fitted effect of over 50% in size
Summary of the method: (§1)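 HepG2 cells mixed with RealTime-Glo MT reagents (NanoLuc plus cell-permeant prosubstrate) were seeded at 600 cells/well, incubated 5 h at 37 C/5% CO2, then pinned with compounds in DMSO; nonlytic luminescence tracked viability during 40 h treatment.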

[2] = A CellTox Green Cytotoxicity Assay to monitor cytotoxicity in HEK293 cells - 40 hour (AID 1224871); further: nearly all actives have a fitted effect of over 45% in size
Summary of the method: (§2)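 Cells (HEK293, 600/well) and dye reagent are dispensed together. After 5 h at 37 C, 23 nL compound is pinned in. Plates stay at 37 C for 40 h with fluorescence read at 0h, 8h, 16h, 24h, 32h and 40h.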

[3] = qHTS RealTime-Glo MT Cell Viability Assay in HEK293 cells - 16 hour (AID 1224872); further: nearly all actives have a fitted effect of over 50% in size; further: potency means the concentration at half of the fitted maximal effect
Summary of the method: (§3)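 Luminescence generated by NanoLuc from substrate produced by living HEK293 cells served as the viability signal. Each value reflects the reading at its stated time point during continuous 40 h compound exposure at 37 C.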

[4] = qHTS RealTime-Glo MT Cell Viability Assay in HepG2 cells - 8 hour (AID 1224873); further: nearly all actives have a fitted effect of over 55% in size
Summary of the method: as §1

[5] = qHTS RealTime-Glo MT Cell Viability Assay in HEK293 cells - 40 hour (AID 1224874); conditions: RealTime-Glo luminescence; max response: hits give low values; further: nearly all actives have a fitted effect of over 50% in size; further: potency means the concentration at half of the fitted maximal effect
Summary of the method: (§4)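 Real-time viability in HEK293: signal arises when living cells convert a prosubstrate for NanoLuc in the medium, so luminescence tracks viable cell number. Compound (23 nL, DMSO) added 5 h post-seeding; kinetic reads at 0–40 h, 37 C.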

[6] = A CellTox Green Cytotoxicity Assay to monitor cytotoxicity in HEK293 cells - 24 hour (AID 1224875); further: series mostly up to about 77 µM; nearly all actives have a fitted effect of over 45% in size
Summary of the method: as §2

[7] = A CellTox Green Cytotoxicity Assay to monitor cytotoxicity in HepG2 cells - 16 hour (AID 1224876); further: nearly all actives have a fitted effect of over 45% in size
Summary of the method: (§5)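 Cells and non-lytic dye reagent are dispensed together (600 HepG2 cells/well) and incubated 5 h before DMSO compound transfer. Kinetic fluorescence is then recorded in the same wells during 40 h at 37 C.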

[8] = qHTS RealTime-Glo MT Cell Viability Assay in HepG2 cells - 32 hour (AID 1224877); further: nearly all actives have a fitted effect of over 55% in size
Summary of the method: (§6)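 Tox21 10K library screened in qHTS format on HepG2 cells carrying RealTime-Glo reagents. Compounds were added after a 5 h preincubation, and the luminescent signal from continuous culture was measured repeatedly during 40 h treatment.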

[9] = A CellTox Green Cytotoxicity Assay to monitor cytotoxicity in HepG2 cells - 24 hour (AID 1224878); further: nearly all actives have a fitted effect of over 45% in size
Summary of the method: as §5

[10] = A CellTox Green Cytotoxicity Assay to monitor cytotoxicity in HepG2 cells - 40 hour (AID 1224879); further: nearly all actives have a fitted effect of over 40% in size
Summary of the method: as §5

[11] = qHTS RealTime-Glo MT Cell Viability Assay in HEK293 cells - 0 hour (AID 1224880)
Summary of the method: as §4

[12] = A CellTox Green Cytotoxicity Assay to monitor cytotoxicity in HEK293 cells - 32 hour (AID 1224881); further: nearly all actives have a fitted effect of over 40% in size
Summary of the method: as §2

[13] = A CellTox Green Cytotoxicity Assay to monitor cytotoxicity in HepG2 cells - 0 hour (AID 1224882); further: nearly all actives have a fitted effect of over 35% in size
Summary of the method: as §5

[14] = A CellTox Green Cytotoxicity Assay to monitor cytotoxicity in HepG2 cells - 32 hour (AID 1224883); further: nearly all actives have a fitted effect of over 50% in size
Summary of the method: as §5

[15] = qHTS RealTime-Glo MT Cell Viability Assay in HepG2 cells - 16 hour (AID 1224885); further: nearly all actives have a fitted effect of over 50% in size
Summary of the method: as §6

[16] = qHTS RealTime-Glo MT Cell Viability Assay in HEK293 cells - 24 hour (AID 1224886); further: nearly all actives have a fitted effect of over 50% in size; further: potency means the concentration at half of the fitted maximal effect
Summary of the method: as §3

[17] = A CellTox Green Cytotoxicity Assay to monitor cytotoxicity in HEK293 cells - 16 hour (AID 1224888); further: nearly all actives have a fitted effect of over 35% in size
Summary of the method: as §2

[18] = qHTS RealTime-Glo MT Cell Viability Assay in HepG2 cells - 0 hour (AID 1224889); further: nearly all actives have a fitted effect of over 50% in size
Summary of the method: as §6

[19] = A CellTox Green Cytotoxicity Assay to monitor cytotoxicity in HEK293 cells - 8 hour (AID 1224884); further: nearly all actives have a fitted effect of over 35% in size
Summary of the method: as §2

[20] = qHTS RealTime-Glo MT Cell Viability Assay in HEK293 cells - 8 hour (AID 1224887); further: nearly all actives have a fitted effect of over 50% in size; further: potency means the concentration at half of the fitted maximal effect
Summary of the method: as §4

Structure (SMILES): Cc1cccc(C)c1NC(=O)CN1CCCC1
- Potency [1]: inactive
- Potency [2]: inactive
- Potency [3]: inactive
- outcome [4]: inactive
- max response [5]: 8.7%
- Potency [6]: inactive
- Potency [7]: inactive
- Potency [8]: inactive
- Potency [9]: inactive
- Potency [10]: inactive
- Potency [11]: inactive
- Potency [12]: inactive
- Potency [13]: inactive
- Potency [14]: inactive
- outcome [15]: inactive
- Potency [16]: inactive
- Potency [17]: inactive
- Potency [18]: inactive

Structure (SMILES): C1=COCCC1
- Potency [1]: inactive
- Potency [2]: inactive
- Potency [3]: inactive
- outcome [4]: inactive
- max response [5]: 1.01%
- Potency [6]: inactive
- Potency [7]: inactive
- Potency [8]: inactive
- Potency [9]: inactive
- Potency [10]: inactive
- Potency [11]: inactive
- Potency [12]: inactive
- Potency [13]: inactive
- Potency [19]: inactive
- outcome [15]: inactive
- Potency [16]: inactive
- Potency [20]: inactive
- Potency [17]: inactive
- Potency [18]: inactive

Structure (SMILES): O=C(O)CCc1nc2ccccc2[nH]1
- Potency [1]: inactive
- Potency [2]: inactive
- Potency [3]: inactive
- outcome [4]: inactive
- max response [5]: 11%
- Potency [6]: inactive
- Potency [7]: inactive
- Potency [8]: inactive
- Potency [9]: inactive
- Potency [10]: inactive
- Potency [11]: inactive
- Potency [12]: inactive
- Potency [13]: inactive
- Potency [14]: inactive
- Potency [19]: inactive
- outcome [15]: inactive
- Potency [17]: inactive
- Potency [18]: inactive

Structure (SMILES): Nc1ccc(F)cc1F
- Potency [1]: inactive
- Potency [2]: inactive
- Potency [3]: inactive
- outcome [4]: inactive
- max response [5]: -13.8%
- Potency [6]: inactive
- Potency [7]: inactive
- Potency [8]: inactive
- Potency [9]: inactive
- Potency [10]: inactive
- Potency [11]: inactive
- Potency [12]: inactive
- Potency [13]: inactive
- Potency [19]: inactive
- outcome [15]: inactive
- Potency [20]: inactive
- Potency [17]: inactive
- Potency [18]: inactive

Structure (SMILES): COc1cc(CNC(=O)CCCC/C=C/C(C)C)ccc1O
- Potency [1]: inactive
- Potency [2]: inactive
- Potency [3]: 4.25 µM (active)
- outcome [4]: inactive
- Potency [5]: 8.48 µM (active)
- Potency [6]: inactive
- Potency [7]: inactive
- Potency [8]: inactive
- Potency [9]: inactive
- Potency [10]: inactive
- Potency [11]: inactive
- Potency [12]: inactive
- Potency [13]: inactive
- Potency [14]: inactive
- outcome [15]: inactive
- Potency [16]: 4.77 µM (active)
- Potency [20]: 2.39 µM (active)
- Potency [17]: inactive
- Potency [18]: inactive

Structure (SMILES): CC(C(=O)O)c1ccc2c(c1)Cc1cccnc1O2 (centres undefined)
- Potency [1]: inactive
- Potency [2]: inactive
- Potency [3]: inactive
- outcome [4]: inactive
- max response [5]: 1.21%
- Potency [6]: inactive
- Potency [7]: inactive
- Potency [8]: inactive
- Potency [9]: inactive
- Potency [10]: inactive
- Potency [11]: inactive
- Potency [12]: inactive
- Potency [13]: inactive
- Potency [14]: inactive
- outcome [15]: inactive
- Potency [16]: inactive
- Potency [20]: inactive
- Potency [18]: inactive

Structure (SMILES): O=Cc1ccc([N+](=O)[O-])cc1
- Potency [1]: inactive
- Potency [2]: inactive
- Potency [3]: inactive
- outcome [4]: inactive
- max response [5]: 7.58%
- Potency [6]: inactive
- Potency [7]: inactive
- Potency [8]: inactive
- Potency [9]: inactive
- Potency [10]: inactive
- Potency [11]: inactive
- Potency [12]: inactive
- Potency [13]: inactive
- Potency [14]: inactive
- Potency [19]: inactive
- outcome [15]: inactive
- Potency [20]: inactive
- Potency [17]: inactive
- Potency [18]: inactive

Structure (SMILES): CC(C)=CCCC(C)C=O (centres undefined)
- Potency [1]: inactive
- Potency [2]: inactive
- Potency [3]: inactive
- outcome [4]: inactive
- max response [5]: 3.8%
- Potency [6]: inactive
- Potency [7]: inactive
- Potency [8]: inactive
- Potency [9]: inactive
- Potency [10]: inactive
- Potency [11]: inactive
- Potency [12]: inactive
- Potency [13]: inactive
- Potency [14]: inactive
- outcome [15]: inactive
- Potency [20]: inactive
- Potency [17]: inactive
- Potency [18]: inactive

Structure (SMILES): C1CCN(CN2CCCCC2)CC1
- Potency [1]: inactive
- Potency [2]: inactive
- Potency [3]: inactive
- outcome [4]: inactive
- max response [5]: 7.66%
- Potency [6]: inactive
- Potency [7]: inactive
- Potency [8]: inactive
- Potency [9]: inactive
- Potency [10]: inactive
- Potency [11]: inactive
- Potency [12]: inactive
- Potency [13]: inactive
- Potency [14]: inactive
- Potency [19]: inactive
- outcome [15]: inactive
- Potency [16]: inactive
- Potency [17]: inactive
- Potency [18]: inactive

Structure (SMILES): O=C(O)c1ccccc1[N+](=O)[O-]
- Potency [1]: inactive
- Potency [2]: inactive
- Potency [3]: inactive
- outcome [4]: inactive
- max response [5]: 24.4%
- Potency [6]: inactive
- Potency [7]: inactive
- Potency [8]: inactive
- Potency [9]: inactive
- Potency [10]: inactive
- Potency [11]: inactive
- Potency [12]: inactive
- Potency [13]: inactive
- Potency [19]: inactive
- outcome [15]: inactive
- Potency [16]: inactive
- Potency [20]: inactive
- Potency [17]: inactive
- Potency [18]: inactive

Structure (SMILES): CCc1ccc(C(=O)C(C)CN2CCCCC2)cc1 (centres undefined)
- Potency [1]: inactive
- Potency [2]: inactive
- Potency [3]: inactive
- outcome [4]: inactive
- max response [5]: 7.68%
- Potency [6]: inactive
- Potency [7]: inactive
- Potency [8]: inactive
- Potency [9]: inactive
- Potency [10]: inactive
- Potency [11]: inactive
- Potency [12]: inactive
- Potency [13]: inactive
- Potency [14]: inactive
- Potency [19]: inactive
- outcome [15]: inactive
- Potency [20]: inactive
- Potency [17]: inactive
- Potency [18]: inactive

Structure (SMILES): CCC[Si](OC)(OC)OC
- Potency [1]: inactive
- Potency [2]: inactive
- Potency [3]: inactive
- outcome [4]: inactive
- max response [5]: -8.66%
- Potency [6]: inactive
- Potency [7]: inactive
- Potency [8]: inactive
- Potency [9]: inactive
- Potency [10]: inactive
- Potency [12]: inactive
- Potency [13]: inactive
- Potency [14]: inactive
- Potency [19]: inactive
- outcome [15]: inactive
- Potency [16]: inactive
- Potency [20]: inactive
- Potency [17]: inactive
- Potency [18]: inactive

Structure (SMILES): CCC(=O)O[C@]1(C(=O)COC)[C@@H](C)C[C@H]2[C@@H]3CCC4=CC(=O)C=C[C@]4(C)C3(F)[C@@H](O)C[C@@]21C (some centres undefined)
- Potency [1]: inactive
- Potency [2]: inactive
- Potency [3]: inactive
- outcome [4]: inactive
- max response [5]: -19.2%
- Potency [6]: inactive
- Potency [7]: inactive
- Potency [8]: inactive
- Potency [9]: inactive
- Potency [10]: inactive
- Potency [11]: inactive
- Potency [12]: inactive
- Potency [13]: inactive
- outcome [15]: inactive
- Potency [17]: inactive
- Potency [18]: inactive
